Laboratory results reported in PubChem BioAssay AID1851 (National Center for Advancing Translational Sciences (NCATS), 2009).
About 5,100 (32%) of roughly 16,000 compounds were called active. Inconclusive results (about 25%) are left out. The call rests on the fitted dose curve; in most records, active means well fitted curve in the direction sought with a large enough effect; inconclusive means small, poorly fitted or top-dose-only effect, or effect the other way; inactive means no such curve, though single readings can be large or run the other way. Some of the results follow.

molecular target: Cytochrome P450 3A4 (Homo sapiens) (UniProt P08684); assay: Cytochrome panel assay with activity outcomes; conditions: recombinant CYP, pro-luciferin dealkylation, luminescence, p450-cyp3a4; series mostly up to 57.1 µM; activity, negative = inhibition: at the top concentration
Sequence (P08684 whole entry, looked up): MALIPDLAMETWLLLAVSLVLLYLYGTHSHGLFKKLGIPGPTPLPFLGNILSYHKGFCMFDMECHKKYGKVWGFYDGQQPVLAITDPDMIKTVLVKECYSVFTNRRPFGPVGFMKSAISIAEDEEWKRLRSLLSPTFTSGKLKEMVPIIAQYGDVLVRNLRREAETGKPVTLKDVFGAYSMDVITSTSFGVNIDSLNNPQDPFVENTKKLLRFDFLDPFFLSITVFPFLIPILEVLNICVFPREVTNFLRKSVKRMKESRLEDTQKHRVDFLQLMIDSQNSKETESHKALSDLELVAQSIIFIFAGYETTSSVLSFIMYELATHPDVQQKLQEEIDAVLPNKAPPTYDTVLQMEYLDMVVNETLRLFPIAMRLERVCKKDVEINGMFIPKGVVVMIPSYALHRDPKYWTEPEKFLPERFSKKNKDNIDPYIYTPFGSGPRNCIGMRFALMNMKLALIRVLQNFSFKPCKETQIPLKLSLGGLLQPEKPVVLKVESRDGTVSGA
On the % scale 0 is the no-effect control and ±100 the full control effect.

| Compound | activity, negative = inhibition | AC50 |
| --- | --- | --- |
| Cc1ccc(C2C(C=Nc3c(C)n(C)n(-c4ccccc4)c3=O)=C(c3ccccc3)Oc3ccccc32)cc1 (configuration not stated) | -22.8% (inactive) | – |
| Cc1ccc(C(=O)N2CCN(C3c4cccc5cccc(c45)C3NS(=O)(=O)c3ccccc3)CC2)cc1 (configuration not stated) | – | 0.0355 µM (active) |
| Cc1ccc(CSc2nc3c(c(SCC(=O)O)n2)CCCC3)cc1 | 8.65% (inactive) | – |
| CCCC/C=C/C(NC(=O)c1ccc(-c2ccccc2)cc1)c1ccccc1 (configuration not stated) | -9.93% (inactive) | – |
| CCOc1cc(/C=C2\CCC/C(=C\c3cc(Cl)c(O)c(OCC)c3)C2=O)cc(Cl)c1O | -14.8% [at 2.29 µM] (inactive) | – |
| CCCc1nnc(SCC(=O)N2CCCCC2)n1CC1CCCO1 (configuration not stated) | – | 15.8 µM (active) |
| CCCCCC1=C2CNC(Cc3ccccc3)(C(=O)OC)C=C2C(C)C1=O (configuration not stated) | – | 15.8 µM (active) |
| Cc1cc(-c2ccccc2)[nH]c(=O)c1S(=O)(=O)c1ccc(Cl)cc1 | -12.9% (inactive) | – |
| Cc1nonc1NCn1nnc2ccccc21 | 2.63% (inactive) | – |
| O=C(CSc1ccccc1)Nc1ccc(N2CCN(c3ccccc3)CC2)c(F)c1 | -8.27% [at 11.4 µM] (inactive) | – |
| CN(C)C(=O)c1ccc(-c2ccc3ncnc(N4CCOCC4)c3c2)cc1 | – | 15.8 µM (active) |
| CN(CCCNC(=O)c1cccn2c(=O)c3ccccc3nc12)Cc1ccccc1 | – | 1 µM (active) |
| Cc1cccc(-n2cccc2)c1C#N | 0.0083% (inactive) | – |
| CC1CN(C2CCN(C(=O)c3cccc(Cl)c3)CC2)CC(C)O1 (configuration not stated) | 20.4% (inactive) | – |
| Cc1ccc(-c2nc3ccccc3o2)cc1NC(=O)Cc1cccs1 | 28.9% (inactive) | – |
| CO[C@H]1COC(=O)C/C=C\[C@H](C)[C@@H](OC)COC(=O)[C@H](Cc2ccccc2)NC(=O)C/C=C\[C@@H]1C | – | 3.16 µM (active) |
| N[C@H](C(=O)O)c1nn[nH]n1 | -1.46% (inactive) | – |
| COc1ccc(N2CCN(Cc3nc4c(c(=O)[nH]c(=O)n4C)n3CCCc3ccccc3)CC2)cc1 | – | 2.24 µM (active) |
| Cc1ccccc1-n1nc2c(c1NC(=O)c1ccc(S(=O)(=O)N(C)C)cc1)CSC2 | – | 14.1 µM (active) |
| NC(Cc1ccccc1)=NCC(=O)O | -0.223% [at 11.4 µM] (inactive) | – |
| Cc1ccc(C(C(=O)NCc2ccco2)N(C(=O)CNC(=O)c2cccs2)c2ccc(C)cc2C)cc1 (configuration not stated) | – | 1 µM (active) |
| COC(=O)[C@@]1(Cc2ccc(OC)cc2)[C@@H]2[C@@H](CC(=O)[C@H]2CC(=O)C(=O)N2CCCC2)CN1C(=O)c1ccccc1 | – | 0.794 µM (active) |
| Cc1cc(C)nc(Nc2n[nH]c(COc3ccc4ccccc4c3)n2)n1 | – | 5.01 µM (active) |
| CN(C)c1ccc(-c2ccc3ncnc(N(C)C)c3c2)cc1 | – | 6.31 µM (active) |

| Compound | activity, negative = inhibition | AC50 |
| --- | --- | --- |
| C=CCOc1ccccc1OC[C@H](O)CNC(C)C | -0.918% [at 25.6 µM] (inactive) | – |
| CN1C(=O)/C(=N\OC(=O)c2cccc3ccccc23)c2ccccc21 | – | 28.2 µM (active) |
| CCn1c(-c2ccccc2Cl)nn(CC(=O)Nc2ccc(OC)cc2)c1=S | – | 5.01 µM (active) |
| CC(C)(C)c1ccc(C(=O)N2CCC(C(=O)NCCC3=CCCCC3)CC2)cc1 | -5.78% [at 2.29 µM] (inactive) | – |
| COc1ccc(CNc2ncnc3ccc(-c4ccc(C(=O)N(C)C)cc4)cc23)c(OC)c1 | – | 2.51 µM (active) |
| COc1ccc(C(=O)N2CCC3(CCN(C)CC3)CC2)cc1 | -26% (inactive) | – |
| Cc1ccc(-n2nnnc2C(=Cc2ccc(N(C)C)cc2)c2nnnn2-c2ccc(C)cc2)cc1 | – | 3.16 µM (active) |
| CC(C)CN1CCCC2(CCN(C(=O)c3cnccn3)CC2)C1 | – | 25.1 µM (active) |
| Cc1cccc(C(=O)NC2CCN(C(=S)NCc3ccco3)CC2)c1 | – | 5.62 µM (active) |
| Clc1ccc(-c2ccnc(Oc3cc(Cl)ccc3Cl)n2)cc1 | -6.59% (inactive) | – |
| N[C@H](C(=O)O)c1ccc(C(=O)O)c(O)c1 | -8.41% (inactive) | – |
| Cn1ncc([N+](=O)[O-])c1C(=O)Nc1ccc2c(c1)OCCO2 | – | inactive |
| CCOC(=O)c1[nH]c2ccc(Cl)cc2c1-c1ccccc1 | 18.9% (inactive) | – |
| O=C(CCCN1C(=O)C2C3C=CC(C3)C2C1=O)N1CCN(c2ccccc2)CC1 (configuration not stated) | – | 0.794 µM (active) |
| Nc1cccc2cnccc12 | – | 7.94 µM (active) |
| COc1cc(C)cc2c(-c3c(O)cc(O)c4c3C[C@H](C)N[C@@H]4C)cc(-c3cc(-c4c(O)cc(O)c5c4C[C@H](C)N[C@@H]5C)c4cc(C)cc(OC)c4c3O)c(O)c12 | -3.16% [at 11.4 µM] (inactive) | – |
| Cn1nnnc1SCC(=O)Nc1ccccc1[N+](=O)[O-] | 6.06% (inactive) | – |
| CC(=O)Nc1cccc(NC(=O)C2CCCN2C(=O)Nc2ccccc2C)c1 (configuration not stated) | 0.0054% [at 11.4 µM] (inactive) | – |
| CC(C)(C)c1nnc(NC(=O)NS(=O)(=O)c2ccccc2)s1 | 17.6% (inactive) | – |
| Cn1ccnc1C[C@@](C)(O)c1ccccc1 | -4.26% [at 11.4 µM] (inactive) | – |
| CCOC(=O)c1cc2c(=O)n3ccccc3nc2n(CCCOC)c1=NC(C)=O | 11.8% (inactive) | – |
| Cc1ccc(OCC(=O)NNC(=O)c2cc3ccccc3o2)cc1 | -23.5% (inactive) | – |
| Clc1ccc(-c2noc(CN3CCCCC3)n2)cc1 | -11.9% [at 11.4 µM] (inactive) | – |
